Compound activity: PubChem BioAssay, Broad Institute
An excerpt weighted towards active compounds, which were near 3% of everything screened.
N-glyco inh = N-linked glycosylation inhibition. 360,000 compounds, 0.23% hits. D54 ERlucT glycosylation luciferase reporter, 24 h; percent of 100 nM tunicamycin response. reporter increase, % at 12.5 µM. AID 588692;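 active means mean luciferase reporter signal, scaled so untreated is 0 and the glycosylation-blocking control 100, at or above a set limit in every replicate; inconclusive means mean reaches the limit but not every replicate does; inactive means mean below the limit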;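 further: luciferase carries N-glycosylation sites so blocking glycosylation raises the light; 0% = median of neutral control wells and 100% = median of 100 nM tunicamycin wells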
Wnt act = activators of Wnt/beta-catenin signaling. activation, % at 9.35 µM. 300,000 compounds, 1.2% hits. AID 743398. Wnt/beta-catenin reporter cell assay, activator, plate reader; in the data active means activation above about 30%, passing the limit was not always enough; inconclusive means no clear call, values can overlap the other calls;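 further: 0% = neutral control wells and 100% = positive control wells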
Vif imaging = HIV Vif inhibition | HEK293T cells, Vif self-association by quenched fluorescence, imaging, 24 h | inhibition, % at 7.49 µM | 340,000 compounds, 0.35% hits; in the data active means inhibition above about 50%, passing the limit was not always enough; inconclusive means no clear call, values can overlap the other calls; inactive means below about 31%
esBAF inh = inhibitors of esBAF chromatin remodeling in mouse ES cells | Bmi1-luciferase knock-in reporter, 24 h; 100% = twice the neutral-well signal | reporter increase, % at 12.5 µM | 350,000 compounds, 2% hits; in the data active means activation above about 40%; inconclusive means no clear call, values can overlap the other calls;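 further: 0% = median of the plate's neutral control wells and 100% = double that signal; a rise in the Bmi1 reporter signal indicates esBAF inhibition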
PfHsp90 yeast 2 = growth inhibition of yeast expressing Plasmodium Hsp90 | S. cerevisiae expressing PfHsp90, BacTiter-Glo ATP, 48 h; yeast lacking PDR1 and PDR3 efflux regulators | inhibition, % at 9.4 µM | 310,000 compounds, 0.32% hits;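 active means every replicate shows inhibition above about 80%, whatever the replicate mean, limit read from the data; inconclusive means mean inhibition reaches the set limit but some replicate falls short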;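 further: 0% = DMSO neutral controls and 100% = 20 µM radicicol positive controls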
MITF act = MITF TRPM1 promoter activation in melanoma cells | 300,000 compounds, 0.75% hits | activation, % at 12.5 µM | AID 588334 | SK-MEL-5 TRPM1-promoter luciferase, 24 h; % of positive control, neutral wells = 0;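 active means mean activation of at least 80% with every replicate also reaching 80%; inconclusive means mean reaches 80% but some replicate falls short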;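 further: 0% = neutral control wells and 100% = parthenolide positive control wells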
Active calls of the source: *; u = inconclusive; x = no result shown.

SMILES	N-glyco inh	Wnt act	Vif imaging	esBAF inh	PfHsp90 yeast 2	MITF act
CC(C)n1c(/C=C/c2ccccc2)nc2ccccc21	0.4	21.2	-7.0	50.9*	6.2	53.1
Cc1ccc(O)c(C(=O)c2cnc3c(c2)COc2ccc(C)cc2-3)c1	-0.3	-1.0	-2.9	8.4	26.3	22.6
Cc1ccccc1Nc1nc(N)nc(CSc2ccc(F)cc2)n1	-3.7	17.2	3.6	u	-7.2	89.2*
COc1cnc(-c2ccccn2)nc1Sc1ccc(C)cc1	11.1	-2.3	1.4	x	5.7	-5.1
S=C(Nc1ccc2[nH]ccc2c1)NC1CCCCC1	2.7	28.5	-1.9	66.1*	17.7	58.8
Cn1c(=O)n(C)c2cc(NC(=O)c3ccccc3)ccc21	10.1	-1.0	-3.1	1.7	x	x
O=C(OCc1ccccc1)c1ccccc1	1.0	-0.3	11.1	14.1	12.2	x
COc1ccc(-c2coc3cc(O[C@@H]4O[C@H](CO)[C@@H](O)[C@H](O)[C@H]4O)c(OC)cc3c2=O)cc1	2.3	24.8	-2.6	46.6*	-19.4	46.1
CCCCn1c(CCCNC(=O)c2ccco2)nc2ccccc21	0.5	-0.5	-11.9	x	0.8	-10.6
COc1ccc(OCCCC(=O)Nc2nc(-c3ccccn3)cs2)cc1	-1.4	-0.3	-9.0	-12.7	0.2	-11.5
Cc1ccc(-c2csc(NC(=O)c3ccc(Br)cc3)c2C(=O)O)cc1	-0.8	16.4	-9.9	42.9	24.0	106.3*
O=C(Nc1ccc2c(c1)oc1ccccc12)c1cccnc1	0.2	x	-12.8	68.2*	39.4	105.8*
C[C@H](CO)N1C[C@H](C)[C@@H](CN(C)Cc2ccccc2)Oc2ccc(NC(=O)CCCCCC(=O)Nc3ccccc3N)cc2C1=O	28.9*	5.7	-2.4	-11.0	10.5	-8.8
Cc1nc2sc(C(c3ccc(Cl)cc3)N3CC(C)OC(C)C3)c(O)n2n1 (stereo unspecified)	1.0	10.9	-9.0	-0.3	-3.7	-7.7
Cc1ccc(N=Nc2c(N)nn(-c3ccccc3)c2N)cc1	u	33.0*	2.2	x	20.5	10.2
CCc1cc(C(=O)Cc2ccc(F)cc2)c(O)cc1O	-5.5	1.6	-2.7	-3.3	16.7	-3.3
CC(C)c1ccc(CN(C)C(=O)c2ccc(S(=O)(=O)NCc3ccco3)cc2)cc1	-0.6	33.8*	-11.2	-2.4	-1.1	x
O=C(NCCc1ccccc1)c1ccc(NC(=O)c2cccnc2)cc1	-2.3	-2.0	-9.6	14.7	15.2	-7.4
CCN(CC)c1ccc(/C=C2\C(=O)N(c3nnc(C)c(=O)[nH]3)N=C2C)cc1	43.1*	10.3	-17.2	-6.7	19.3	-3.0
Cc1cc(C)cc(N=Cc2ccc([N+](=O)[O-])s2)c1	22.1	x	-4.5	x	106.0*	-25.7
CCCOC(=O)c1ccc(Oc2cn[nH]c2-c2ccc(OCC)cc2O)cc1	-4.2	-5.6	-23.2	x	98.4*	-5.3
CCc1cc(/C(Cc2cscn2)=N\O)c(O)cc1O	-0.8	x	-10.3	3.7	7.6	-12.0
CN(C)CCCNc1oc(-c2ccc(Cl)cc2)nc1C#N	-1.1	x	12.2	12.3	11.9	22.5
O=C(c1ccccc1)N1CCN(c2nc3ccc([N+](=O)[O-])cc3s2)CC1	-3.2	-0.9	-19.6	x	-10.2	-3.5
O=C(Nc1cccc(NC(=O)c2ccco2)c1)c1ccccc1	-2.4	-2.3	8.1	10.5	4.3	19.1
SMILES	N-glyco inh	Wnt act	Vif imaging	esBAF inh	PfHsp90 yeast 2	MITF act
CCCCOc1ccc(-c2ncc([N+](=O)[O-])cn2)cc1	1.2	39.8*	-8.9	83.4*	6.1	x
CN(C)CCCN(Cc1ccccc1)C(=S)Nc1ccc(F)c(Cl)c1	1.4	-0.1	12.3	-1.5	18.1	-8.9
O=C(CSc1nnc(SCc2ccc(Cl)cc2)s1)c1ccc2c(c1)OCO2	-0.4	2.5	7.4	x	13.5	13.6
O=C(NCc1cccc(F)c1)c1cccc2c1C(=O)c1ccc(N3CCC(Cc4ccccc4)CC3)cc1S2(=O)=O	-3.5	x	121.2*	-1.7	-4.1	8.4
CCOC(=O)c1sc(NC(=O)c2ccc(Br)o2)cc1C	-5.6	x	-14.5	90.6*	16.5	94.3*
O=C(NCc1ccncc1)c1csc([C@@H]2O[C@H](CO)[C@@H](O)[C@H]2O)n1	0.9	0.0	22.9	-1.0	x	x
O=C(NCc1ccccc1Cl)c1csc([C@H]2C[C@H](O)[C@@H](CO)O2)n1	-0.8	2.6	23.1	-5.5	x	x
O=C1OCC2=C1C(c1ccc(Cl)cc1)CC(=O)N2c1ccc(F)cc1 (stereo unspecified)	1.1	-3.3	1.4	x	-63.5	-3.7
Clc1cccc(CSc2nccn2-c2ccccc2)c1	-3.6	-2.4	-15.4	4.8	x	-3.5
CC(C)(C)NC(=O)NC(=O)COC(=O)Cc1c(Cl)cccc1Cl	2.0	-1.2	7.8	x	x	3.6
O=c1cc(-c2ccc(Cl)c(Cl)c2)[nH][nH]1	-0.4	x	-3.5	4.5	13.4	-2.5
COc1ccc2oc(-c3ccc(C)c(NC(=O)c4ccc(N5CCOCC5)c([N+](=O)[O-])c4)c3)nc2c1	-2.5	x	72.6*	4.3	-9.5	20.3
CCCNC(=O)C[C@@H]1CC[C@H]2[C@H](COc3ccc(NC(=O)c4ccccc4)cc3C(=O)N2C)O1	x	x	x	-3.0	x	x
O=C(NCCCn1ccnc1)c1sc2cc([N+](=O)[O-])ccc2c1Cl	1.3	5.8	0.2	62.5*	x	x
Cc1ccc(C(=O)Nc2ncccc2S(=O)(=O)c2ccccc2)cc1	-0.2	20.2	9.7	113.0*	-13.1	100.4*
Cc1ccc(Nc2nc(N)nc(CC#N)n2)cc1	-2.2	x	-2.5	69.5*	-12.4	70.9
COc1cc(NC(=S)NCc2cccnc2)cc(OC)c1OC	-1.0	1.5	14.0	x	-15.5	-8.9
CCCC1=NN(C(=O)C(=O)Nc2ccc(Br)cc2)C(O)(C(F)(F)F)C1 (stereo unspecified)	1.0	-1.7	1.4	x	8.6	0.2
Cc1nc2ccc(S(=O)(=O)N(C)CC(=O)NCc3ccc(N(C)C)cc3)cc2s1	3.1	2.4	0.1	3.5	-25.5	-5.3
CCOC(=O)C1CCCN(S(=O)(=O)c2ccc3c(c2)NC(=O)CO3)C1 (stereo unspecified)	-2.2	-1.5	-0.3	-3.8	-30.2	-5.1
Cc1ccc(S(=O)(=O)N(C)C[C@H]2OCCCC[C@H](C)Oc3ccc(NC(=O)Nc4ccc5c(c4)OCO5)cc3C(=O)N([C@H](C)CO)C[C@H]2C)cc1	x	x	x	49.1*	x	x
Cc1ccc2cc3cc(C(=O)NC4CC4)oc3nc2c1	3.9	31.2*	-6.1	45.5*	-31.0	56.7
O=C(Nc1cccc(Cl)c1)c1ccc2sc([C@@H]3O[C@H](CO)[C@H](O)[C@H](O)[C@H]3O)nc2c1	-0.1	x	-10.6	3.8	x	x
O=C(C[n+]1cc(Br)cc2ccccc21)c1ccccc1	0.2	-1.1	54.8*	0.2	22.3	x
C[C@H]1CN([C@@H](C)CO)C(=O)Cc2cc(NC(=O)CCC(F)(F)F)ccc2O[C@H]1CN(C)S(=O)(=O)c1ccc(F)cc1	40.0*	-5.0	x	-2.2	7.0	-22.2
CC(C)(C)OC(=O)C[C@H]1C/C=C\C[C@@H](CC(=O)N[C@@H](CO)Cc2ccccc2)C(=O)N2CCC[C@H]2COC1=O	0.9	-0.3	0.4	-2.9	2.6	-0.9
O=C(c1cccs1)N1CCC(c2ccccc2)C1 (stereo unspecified)	-1.5	50.7*	3.1	x	9.6	69.3
